Source: PubChem BioAssay AID1159580 (chemical genetic matrix, 2015)
Values joined by “and” are separate entries in the source; they are usually repeats but may differ in a detail not shown here. Equal values may be shown once. Hit rate of the full screen: of about 5,500 compounds, about 2,000 (36%) were called active. Another 18% or so got no clear call; they are omitted. Cut-off read from the data, not from the text of the source: active = normalized growth mostly below about 0.91 (no sharp cut-off); inconclusive = no clear call, values can overlap the other calls; inactive = mostly above about 0.92. This is one part of the list.

Assay: chemical genetic growth profiling, strain panel (AID 1159580);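 note: tested at 20 µM; growth read once vehicle control cultures reached saturation at 30 °C; 1 = growth at the plate median or of vehicle wells; lower values mean less growth of the strain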
Details: S. cerevisiae deletion strains, growth OD

Measured: normalized growth

CCOc1cccc(C(=O)c2ccc(O)c(O)c2O)c1
active: locus YAL021C, strain ccr4, stronger effect = lower value 0.601 | locus YAL026C, strain drs2, stronger effect = lower value 0.813 | locus YAL030W, strain snc1, stronger effect = lower value 0.928 | locus YBL061C, strain skt5, stronger effect = lower value 0.888 | locus YBR009C, strain hhf1, stronger effect = lower value 0.879 | locus YBR023C, strain chs3, stronger effect = lower value 0.806 | locus YBR231C, strain swc5, stronger effect = lower value 0.783 | locus YCL029C, strain bik1, stronger effect = lower value 0.776 | locus YDL035C, strain GPR1, stronger effect = lower value 0.804 | locus YDL074C, strain BRE1, stronger effect = lower value 0.67 | locus YDL101C, strain DUN1, stronger effect = lower value 0.752 | locus YDL185W, strain tfp1, stronger effect = lower value 0.586 | locus YDL192W, strain arf1, stronger effect = lower value 0.815 | locus YDR069C, strain doa4, stronger effect = lower value 0.566 | locus YDR101C, strain arx1, stronger effect = lower value 0.889 | locus YDR137W, strain rgp1, stronger effect = lower value 0.643 | locus YDR159W, strain sac3, stronger effect = lower value 0.84 | locus YDR162C, strain NBP2, stronger effect = lower value 0.672 | locus YDR297W, strain sur2, stronger effect = lower value 0.916 | locus YDR318W, strain mcm21, stronger effect = lower value 0.877 | locus YDR334W, strain swr1, stronger effect = lower value 0.886 | locus YDR335W, strain msn5, stronger effect = lower value 0.84 | locus YDR388W, stronger effect = lower value 0.923 | locus YDR502C, strain sam2, stronger effect = lower value 0.791 | locus YEL003W, strain gim4, stronger effect = lower value 0.839 | locus YER015W, strain faa2, stronger effect = lower value 0.89 | locus YER111C, strain swi4, stronger effect = lower value 0.815 | locus YER155C, strain BEM2 (second series), stronger effect = lower value 0.847 | locus YER155C, strain BEM2, stronger effect = lower value 0.858 | locus YFR010W, strain ubp6, stronger effect = lower value 0.84 | locus YGL086W, strain mad1, stronger effect = lower value 0.782 | locus YGL173C, strain kem1, stronger effect = lower value 0.766 | locus YGL248W, strain PDE1, stronger effect = lower value 0.792 | locus YGL253W, strain hxk2, stronger effect = lower value 0.901 | locus YGR135W, strain pre9, stronger effect = lower value 0.777 | locus YHR013C, strain ard1, stronger effect = lower value 0.81 | locus YHR027C, strain rpn1, stronger effect = lower value 0.83 | locus YHR079C, strain IRE1 (second series), stronger effect = lower value 0.859 | locus YHR129C, strain ARP1, stronger effect = lower value 0.761 | locus YHR142W, strain chs7, stronger effect = lower value 0.776 | locus YHR200W, strain rpn10, stronger effect = lower value 0.859 | locus YIL066C, strain RNR3, stronger effect = lower value 0.8 | locus YIL073C, strain SPO22, stronger effect = lower value 0.654 | locus YJL095W, strain BCK1 (second series), stronger effect = lower value 0.867 | locus YJL164C, strain tpk1, stronger effect = lower value 0.811 | locus YJL166W, strain qcr8, stronger effect = lower value 0.872 | locus YJL187C, strain SWE1 (second series), stronger effect = lower value 0.42 | locus YJL187C, strain SWE1, stronger effect = lower value 0.895
0.603 (active) and 0.961 (inactive): locus YJL095W, strain BCK1, stronger effect = lower value
inactive: locus YBR021W, strain FUR4, stronger effect = lower value 0.898 | locus YBR171W, strain sec66, stronger effect = lower value 0.918 | locus YBR229C, strain ROT2, stronger effect = lower value 0.938 | locus YBR279W, strain paf1, stronger effect = lower value 0.933 | locus YCL011C, strain gbp2, stronger effect = lower value 0.941 | locus YCL016C, strain dcc1, stronger effect = lower value 0.963 | locus YCL061C, strain MRC1, stronger effect = lower value 0.933 | locus YCL069W, strain vba3, stronger effect = lower value 0.975 | locus YCR088W, strain abp1, stronger effect = lower value 0.969 | locus YDL005C, strain med2, stronger effect = lower value 0.974 | locus YDL040C, strain nat1, stronger effect = lower value 0.963 | locus YDR001C, strain nth1, stronger effect = lower value 0.955 | locus YDR195W, strain ref2 0.99 | locus YDR392W, strain spt3, stronger effect = lower value 0.807 | locus YEL037C, strain rad23, stronger effect = lower value 0.925 | locus YEL061C, strain CIN8 (second series), stronger effect = lower value 0.955 | locus YER016W, strain bim1, stronger effect = lower value 0.953 | locus YER110C, stronger effect = lower value 0.979 | locus YER167W, strain BCK2, stronger effect = lower value 0.909 | locus YGL078C, strain dbp3, stronger effect = lower value 0.956 | locus YGL167C, strain pmr1, stronger effect = lower value 0.935 | locus YGL227W, strain vid30, stronger effect = lower value 0.984 | locus YGL240W, strain doc1, stronger effect = lower value 0.978 | locus YGR252W, strain gcn5, stronger effect = lower value 0.77 | locus YHR030C, strain SLT2, stronger effect = lower value 0.978 | locus YHR079C, strain IRE1, stronger effect = lower value 1.02 | locus YHR094C, strain hxt1, stronger effect = lower value 0.965 | locus YIL125W, strain kgd1, stronger effect = lower value 0.951 | locus YIR030C, strain dcg1, stronger effect = lower value 0.958 | locus YJL092W, strain hpr5, stronger effect = lower value 0.97 | locus YJL115W, strain asf1, stronger effect = lower value 0.971 | locus YJL129C, strain trk1, stronger effect = lower value 0.936 | locus YJL134W, strain LCB3, stronger effect = lower value 0.932 | locus YJL154C, strain vps35, stronger effect = lower value 0.959 | locus YJL168C, strain set2, stronger effect = lower value 0.964 | locus YJR066W, strain TOR1, stronger effect = lower value 0.981
